Source: PubChem BioAssay AID893 (National Center for Advancing Translational Sciences (NCATS), 2007)
“And” between values parts separate entries of the source, which are not always exact repeats. Equal entries are not always repeated. Out of some 75,000 compounds screened, about 5,700 (7.6%) were called active. Entries that show only a call come without a potency. Roughly 7% stayed inconclusive and do not appear here. Calls follow the shape of the dose curve; as a rule, active = well fitted inhibition curve with a large enough effect; inconclusive = small, poorly fitted or top-dose-only effect; inactive = no such curve, though single readings can be large or run the other way. This excerpt belongs to a sample that is enriched for actives.

Each molecule was assayed against 3-hydroxyacyl-CoA dehydrogenase type-2 (Homo sapiens) (UniProt Q99714) (assay: qHTS Assay for Inhibitors of HSD17B4, hydroxysteroid (17-beta) dehydrogenase 4). Conditions: recombinant HSD17B10, NADH fluorescence kinetic; series mostly up to 57.1 µM.
Procedure, shortened: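 His-tagged E. coli-expressed HADH2 at 20 nM in 100 mM Tris-HCl pH 9.0 with 0.01 % Tween-20, preincubated 15 min with compound at room temperature. Reaction with 1 mM NAD+ and 90 uM beta-hydroxybutyryl coenzyme A; NADH fluorescence (360/450 nm) read kinetically over 4 min, last minus first point.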
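Also: the protocol describes HADH2 (HSD17B10) and not the HSD17B4 of the title; nearly all actives have a fitted effect of over 70% in size.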
Potency is read from the fitted curve at half-maximal effect.

Compound | Potency | activity change, negative = inhibition
Cn1nnc2cc(C(=O)NCCC3=CCCCC3)ccc21 | inactive | 
COc1ccc(S(=O)(=O)N2CCC(C(=O)N3CCc4ccccc4C3)CC2)cc1OC | inactive | 
CCCCCCCCCc1ccc(OCCOCCOCCOCCOCCOCCOCCOCCOCCO)cc1 | inactive | 
BrC1C(Br)C(Br)C(Br)C(Br)C1Br (configuration not stated) | inactive | 
Cc1cc(C)nc(N2CCN(c3ncnc4c3oc3ccccc34)CC2)n1 | inactive | 
Nc1nc2[nH]c(=O)c(=O)[nH]c2c(=O)[nH]1 | inactive | 
O=C(Cl)c1ccccc1[N+](=O)[O-] | inactive | 
O=C(O)CCC(=O)N(Cc1ccco1)c1nc(-c2ccccc2)cs1 | inactive | 
N#Cc1nc(-c2ccc(OCc3ccccc3)cc2)oc1NCCCN1CCOCC1 | 25.1 µM (active) | 
Cc1oc2nc(SCC(=O)NCc3cccnc3)nc(N)c2c1C | inactive | 
O=C(Nc1ccc2c(c1)OCCO2)C1CCCN(c2ncccn2)C1 (configuration not stated) | inactive | 
CN1CCN(Cc2c(O)ccc3c2oc(=O)c2ccccc23)CC1 | inactive | 
COc1ccccc1-n1c(CNC(=O)c2ccccc2)nnc1SCC(=O)Nc1nnc(C)s1 | inactive | 
CCOC(=O)N1CCN(C(=O)c2ccc3nc4cc(Cl)ccc4c(=O)n3c2)CC1 | 1 µM (active) | 
CC[C@H](c1ccccc1)c1cc(C(C)(C)C)cc(C(C)(C)C)c1O |  | -3.63% [at 11.4 µM] (inactive)
CC(C)=CCC/C(C)=C/CC/C(C)=C/CC/C(C)=C/CO | inactive | 
O=C(NCc1ccco1)c1cccn2c(=O)c3cc(Br)ccc3nc12 | 25.1 µM (active) | 
Cc1ccc2nc(CC(=O)c3ccc4ccccc4c3)c(=O)[nH]c2c1 |  | 5.47% [at 11.4 µM] (inactive)
Cc1nc2cc(S(=O)(=O)C(F)(F)F)ccc2s1 | inactive | 
CCN(Cc1nc2ccccc2c(=O)[nH]1)Cc1cc(=O)oc2cc(C)c(C)cc12 | inactive | 
c1ccc(-c2cn3cccnc3n2)cc1 | 25.1 µM (active) | 
COC(=O)c1ccccc1NC(=O)c1cncc(Br)c1 | inactive | 
O=C(c1ccc(O)cc1)c1ccc(C(=O)O)c(C(=O)O)c1 | inactive | 
Cc1ccccc1OCCC(=O)Nc1c(C)n(C)n(-c2ccccc2)c1=O | inactive | 
Cc1ccc(Cc2cncc(O)c2)cc1S(=O)(=O)O | inactive | 
O=C(c1ccco1)N1CCN(c2cccc(Cl)c2)CC1 | inactive | 

Compound | Potency | activity change, negative = inhibition
COc1cc(-c2nc(S(=O)(=O)c3ccc(Cl)cc3)c(N(C)C)o2)cc(OC)c1OC | inactive | 
CC1=C(C(=O)OCc2ccccc2)C(c2ccc(C(F)(F)F)cc2)NC(=O)N1CCCCCC(=O)O (configuration not stated) | inactive | 
Cc1ccc2c(CSc3nncs3)cc(=O)oc2c1 | 12.6 µM (active) | 
Cc1ccnc(NC(=O)c2ccc(NC(=O)c3ccco3)cc2)c1 | inactive | 
COc1cccc(N(CC(=O)Nc2cccc(N(C)S(C)(=O)=O)c2)S(C)(=O)=O)c1 | inactive | 
CCCC[C@@H]1C[C@H]1C(NC(=O)c1ccc(-c2ccccc2)cc1)c1ccc(-c2ccccc2)cc1 (some centres not stated) | inactive | 
COc1ccc(N(Cc2cc3cc(OC)ccc3[nH]c2=O)S(C)(=O)=O)cc1 | inactive | 
COc1ccc(C2CC(c3ccccc3)Nc3ncnn32)cc1 (configuration not stated) | inactive | 
COc1ccc(-c2oc3cc(OC)ccc3c2C(=O)c2ccc(C#N)cc2)cc1 | inactive | 
COC(=O)c1cnn2c(C(F)(F)F)cc(-c3ccco3)nc12 | 25.1 µM (active) | 
Cc1c(C)c2cc3c4c(oc3c(C)c2oc1=O)CCCC4 | inactive | 
Cc1ccc(F)cc1NC(=O)c1cccc(N(C)C)c1 | inactive | 
Cc1c(C(=O)NCCN2CCOCC2)sc2nc(-c3ccc(F)cc3)cn12 | inactive | 
Cc1cc(C)c2nc(N3CCCC3)c(C#N)cc2c1 | 31.6 µM (active) | 
CC(=O)NC1=NC(=O)CS1 | inactive | 
NC1(C(=O)OCc2ccccc2)CCCC1 |  | -22.7% [at 11.4 µM] (inactive)
Cc1ccc(NC(=O)c2cccc(N(C)C)c2)cc1NC(=O)c1ccc(O)cc1 | 31.6 µM (active) | 
CCOC(=O)CSC1=C(C#N)C(c2sccc2C)CC(=O)N1 (configuration not stated) | inactive | 
CCC(C(=O)NC1CCCC1)N(C(=O)c1snc(C(N)=O)c1N)c1ccc2c(c1)OCCO2 (configuration not stated) | inactive | 
CCCCNC(=O)CSc1nccn1Cc1ccccc1 | inactive | 
O=C(c1ccco1)N1CCC2(CC1)CCN(c1ncccn1)CC2 | 31.6 µM (active) | 
OC(COc1ccccc1)Cn1cc(Br)cn1 (configuration not stated) | inactive | 
O=C(CN1C2CCC1CC(NC(=O)C1CC1)C2)NCc1ccccc1 (configuration not stated) | inactive | 
CC1CCCC(NC(=O)CSc2nccn2C)C1C (configuration not stated) | inactive | 
CC(C(=O)O)N1C(=O)c2cccc3cccc1c23 (configuration not stated) | inactive | 
COc1ccc(C2N=C(N)N=C(N)N2c2ccccc2)cc1OC (configuration not stated) | inactive | 

Compound | Potency | activity change, negative = inhibition
CCOC(=O)N1CCC(NC(=O)c2ccc3nc(N4CCOCC4)sc3c2)CC1 | inactive | 
Oc1c(CN2CCOCC2)ccc(CN2CCOCC2)c1O |  | -11.5% [at 11.4 µM] (inactive)
OC(COc1cccc(OCC(O)CN2CCCC2)c1)CN1CCCC1 (configuration not stated) | inactive | 
COc1cc2nc(N3CCN(C(=O)[C@@H]4CCCO4)CC3)nc(N)c2cc1OC | 12.6 µM (active) | 
O=C(CSc1nnc(-c2ccc(NS(=O)(=O)c3ccccc3)cc2)o1)NCC1CCCO1 (configuration not stated) | inactive | 
O=C(Oc1cc(OC(=O)c2ccccc2)c2c(c1)OC(c1ccc(OC(=O)c3ccccc3)c(OC(=O)c3ccccc3)c1)[C@@H](OC(=O)c1ccccc1)C2)c1ccccc1 (some centres not stated) | inactive | 
O=C(O)C1CCN(S(=O)(=O)N2CCOCC2)CC1 | inactive | 
O=C(CN1CCOCC1)N1CCCc2c1c(=O)oc1ccc(OCc3ccccc3)cc21 | 31.6 µM (active) | 
Cc1c2c(nc3ccccc13)-c1cccc(=O)n1C2 | 7.94 µM (active) | 
Cc1ccc(OCC(O)CN2CCN(CC(O)COc3ccc(C)cc3Cl)CC2)c(Cl)c1 (configuration not stated) | inactive | 
CCCCC(CC)CN (configuration not stated) | inactive | 
CCS(=O)(=O)N1CCN(C(=O)c2cccs2)CC1 | inactive | 
Cc1ccc(F)cc1NC(=O)c1ccc2c(c1)OCO2 | inactive | 
CCOC(=O)CSc1nnc(CNC(=O)c2cccs2)n1-c1cc(OC)ccc1OC | inactive | 
COc1ccc(NC(=O)c2cccc(NC(=O)c3ccco3)c2)c(OC)c1 | inactive | 
CCCNC(=O)OC[C@@H]1O[C@H](c2ccccc2)C=C[C@@H]1Oc1ccc(OC)cc1 |  | -0.586% [at 11.4 µM] (inactive)
CCOc1ccc2nc(NCCNS(=O)(=O)c3ccccc3)c(C#N)cc2c1 | 25.1 µM (active) | 
O=C(Cn1cc2c(n1)CCCCC2)NCCN1CCOCC1 | inactive | 
O=C(NCc1ccc2c(c1)OCO2)C1CCCN(S(=O)(=O)c2cccs2)C1 (configuration not stated) | inactive | 
O=C(Nc1ccc(Cl)cc1)c1ccsn1 | inactive | 
CC(C)Cn1c(CCC(=O)O)ccc1-c1cccs1 | 31.6 µM (active) | 
COc1cccc(-n2cc3c(c2-c2ccccc2)c(=O)n(C)c(=O)n3C)c1 | inactive | 
O=C(O)Cc1ccc(NC(=O)c2cccs2)cc1 | inactive | 
CCOC(=O)C1=C(C)NC(=O)N(C(C)=O)C1c1ccc(Cl)cc1 (configuration not stated) | inactive | 
CCOC(=O)CCc1c(C)c2ccc(OCc3nn[nH]n3)c(C)c2oc1=O | 31.6 µM (active) | 
CO/N=C(\C(=O)N[C@@H]1C(=O)N2C(C(=O)O)=C(COC(C)=O)CS[C@H]12)c1csc(N)n1 (stereo in doubt) | inactive | 

Compound | Potency | activity change, negative = inhibition
Cn1c(SCC(=O)N2CCOCC2)nnc1-c1ccc(NC(=O)c2ccccc2F)cc1 | inactive | 
COC(=O)CSc1nc(C2CC2)nc2ccccc12 | inactive | 
COC(=O)c1ccc2c(c1)S(=O)(=O)NC(=NCCCN1CCOCC1)S2 | inactive | 
O=C1c2ccccc2C(=O)N1CCc1nn[nH]n1 | inactive | 
CC[C@]1(C)CC(=O)NC1=O | inactive | 
O=C(NC1CCCC1)c1ccc(Br)s1 | inactive | 
CC(=NCC1CCCO1)c1c(O)[nH]c(=O)[nH]c1=O (configuration not stated) | inactive | 
O=C(CCCOc1ccccc1)Nc1cccc(C(=O)O)c1 | inactive | 
COC(=O)C1=C(C)N(Cc2ccccc2)C2=C3C(=O)N(c4ccccc4)C(=O)C3[C@@](O)(C(=O)OC)C(=O)N2C1c1ccccc1 (some centres not stated) |  | 6.04% [at 11.4 µM] (inactive) and 0.0692% [at 11.4 µM] (inactive)
C/C(Cl)=C\Cn1c(Nc2cccc(C)c2)nc2c1c(=O)n(C)c(=O)n2C | inactive | 
CCOc1ccc(CCNC(=O)C2CCN(c3ccc(N4CCOCC4)nn3)CC2)cc1OCC | 25.1 µM (active) | 
O=C(Nc1c(C(=O)N2CCCCC2)cnn1-c1ccccc1)c1ccco1 | inactive | 
CC(=O)Oc1ccc2c(C)c(CC(C)O)c(=O)oc2c1 (configuration not stated) | 2 µM (active) | 
CC(=O)OCC(=O)[C@@]1(O)CCC2C3CCC4=CC(=O)CC[C@@]4(C)[C@]3(F)C(O)C[C@]21C (some centres not stated) | inactive | 
O=C(O)CCCCC(=O)O | inactive | 
COc1ncc2nc(-c3ccc(Cl)cc3)c(=O)n(-c3ccccc3)c2n1 | 25.1 µM (active) | 
NC[C@@H]1O[C@H](O[C@@H]2[C@H](O[C@@H]3O[C@H](CO)[C@@H](COC[C@H]4O[C@@H](CN)[C@@H](O)[C@@H](O)[C@@H]4N)[C@@H]3O)[C@@H](O)[C@@H](N)C[C@H]2N)[C@@H](N)[C@H](O)[C@@H]1O | inactive | 
Oc1ccccc1CNCc1ccccc1O |  | -0.327% [at 11.4 µM] (inactive)
C=CCn1c(C(C)NC(=O)CC)nc2ccccc21 (configuration not stated) | inactive | 
CN(C)CCCCNC(=O)c1ccc(Cc2nc3ccccc3[nH]2)cc1 | inactive | 
CCCCC(=O)Nc1ccc2c(c1)OCCO2 | inactive | 
Cc1cc(C(F)(F)F)n2ncc(-c3ccccc3)c2n1 | inactive | 
O=C(NCc1ccccn1)c1cc2ccccc2oc1=O | 31.6 µM (active) | 
Cc1ccc2oc(=O)ccc2c1 | inactive | 
